From PubChem BioAssay (NCI)
This is part of a sample that, as a whole, favours compounds with a hit. Of some 83,000 tested, about 20% had one in any assay.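 Each cell line was grown in a 96-well plate and treated with one concentration of compound for 48 hours. Values below 10 were considered active.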 Calls of active or inactive are those of the source.

Experiments:
Experiment in all cases: NCI-60 one-dose screen, 48 h (100 = growth as untreated, 0 = no growth, -100 = all killed)
Settings in all cases: 10 µM unless noted
DU-145 prostate = test system: DU-145 prostate
K-562 leukemia = test system: K-562 leukemia
MALME-3M melanoma = test system: MALME-3M melanoma
MDA-MB-231 breast = test system: MDA-MB-231 breast
RXF 393 renal = test system: RXF 393 renal
SF-268 CNS = test system: SF-268 CNS
SF-295 CNS = test system: SF-295 CNS
SF-539 CNS = test system: SF-539 CNS
UACC-257 melanoma = test system: UACC-257 melanoma
M14 melanoma = test system: M14 melanoma
HCT-15 colon = test system: HCT-15 colon
HT29 colon = test system: HT29 colon
SNB-75 CNS = test system: SNB-75 CNS
SNB-19 CNS = test system: SNB-19 CNS
U251 CNS = test system: U251 CNS
PC-3 prostate = test system: PC-3 prostate
SK-MEL-5 melanoma = test system: SK-MEL-5 melanoma
UACC-62 melanoma = test system: UACC-62 melanoma
LOX IMVI melanoma = test system: LOX IMVI melanoma
SK-MEL-28 melanoma = test system: SK-MEL-28 melanoma

Measured: growth

CC/C=C1/C(=O)C=C[C@@H]1C/C=C\CCCC(=O)O
inactive: DU-145 prostate 98.3% | K-562 leukemia 25.1% | MALME-3M melanoma 101% | MDA-MB-231 breast 79.4% | RXF 393 renal 110% | SF-268 CNS 92.4% | SF-295 CNS 101% | SF-539 CNS 101% | UACC-257 melanoma 73.9% | M14 melanoma 77.5% | HCT-15 colon 72.8% | HT29 colon 78.9% | SNB-75 CNS 105% | SNB-19 CNS 92.1% | U251 CNS 64.9% | PC-3 prostate 80.5% | SK-MEL-5 melanoma 81.5% | UACC-62 melanoma 30.7% | LOX IMVI melanoma 19.9% | SK-MEL-28 melanoma 96.9%

COc1ccc(-c2nc3sccn3c2-c2cc(-c3cc(OC)c(OC)c(OC)c3)on2)cc1
inactive: DU-145 prostate 93.3% | K-562 leukemia 47.4% | MALME-3M melanoma 105% | MDA-MB-231 breast 80.9% | RXF 393 renal 110% | SF-268 CNS 98.2% | SF-295 CNS 109% | SF-539 CNS 73.7% | UACC-257 melanoma 141% | M14 melanoma 91.7% | HCT-15 colon 96.9% | HT29 colon 86.1% | SNB-75 CNS 77.4% | SNB-19 CNS 87.5% | U251 CNS 107% | PC-3 prostate 58.9% | SK-MEL-5 melanoma 68.7% | UACC-62 melanoma 89.1% | LOX IMVI melanoma 90.5% | SK-MEL-28 melanoma 127%

COc1cc(C2CC(=O)Nc3c2c(C)nn3-c2nc3ccccc3[nH]2)c(OC)c(OC)c1OC (stereo not given)
active: SNB-75 CNS 1.94%
inactive: DU-145 prostate 53.8% | K-562 leukemia 20.5% | MALME-3M melanoma 55.1% | MDA-MB-231 breast 72.3% | RXF 393 renal 61.5% | SF-268 CNS 50.9% | SF-295 CNS 19.8% | SF-539 CNS 63.7% | UACC-257 melanoma 60.6% | M14 melanoma 17% | HCT-15 colon 33% | HT29 colon 80.7% | SNB-19 CNS 62.9% | U251 CNS 42% | PC-3 prostate 51.9% | SK-MEL-5 melanoma 46.7% | UACC-62 melanoma 40.7% | LOX IMVI melanoma 67.7% | SK-MEL-28 melanoma 72.3%

CN1C(=O)N(C)C2C1NN=c1s/c(=C\c3ccccc3)c(=O)n12 (stereo not given)
inactive: DU-145 prostate 55% | K-562 leukemia 20.3% | MALME-3M melanoma 51.3% | MDA-MB-231 breast 68.9% | RXF 393 renal 54.7% | SF-268 CNS 57.8% | SF-295 CNS 34% | SF-539 CNS 45.1% | UACC-257 melanoma 54% | M14 melanoma 31% | HCT-15 colon 27.1% | HT29 colon 77.8% | SNB-75 CNS 11.5% | SNB-19 CNS 45.4% | U251 CNS 42.1% | PC-3 prostate 28.2% | SK-MEL-5 melanoma 41% | UACC-62 melanoma 42.2% | LOX IMVI melanoma 44.6% | SK-MEL-28 melanoma 63.2%

O=c1c2c3c(sc2n2c(-c4cn(-c5ccccc5)nc4-c4ccc(Cl)cc4)nnc2n1Cc1ccccc1)CCCC3
inactive: DU-145 prostate 103% | K-562 leukemia 89.7% | MALME-3M melanoma 97.4% | MDA-MB-231 breast 80.3% | RXF 393 renal 94.5% | SF-268 CNS 99.7% | SF-295 CNS 98.5% | SF-539 CNS 90.3% | UACC-257 melanoma 118% | M14 melanoma 60.3% | HCT-15 colon 104% | HT29 colon 113% | SNB-75 CNS 66.8% | SNB-19 CNS 97.9% | U251 CNS 98.2% | PC-3 prostate 95.3% | SK-MEL-5 melanoma 95.8% | UACC-62 melanoma 90.6% | LOX IMVI melanoma 72.3% | SK-MEL-28 melanoma 105%

CCN(CC)CCn1nc2c3c(cccc3c1=O)-c1ccccc1-2
inactive: DU-145 prostate 20.9% | K-562 leukemia 13.8% | MDA-MB-231 breast 37.7% | RXF 393 renal 24.2% | SF-268 CNS 45.9% | SF-539 CNS 30.7% | M14 melanoma 28.4% | HCT-15 colon 17.1% | HT29 colon 15.6% | SNB-75 CNS 50.9% | SNB-19 CNS 26% | PC-3 prostate 26.6% | SK-MEL-28 melanoma 37.1%
active: MALME-3M melanoma -9.04% | SF-295 CNS 7.02% | UACC-257 melanoma 2.85% | U251 CNS 6.95% | SK-MEL-5 melanoma -20% | UACC-62 melanoma 5.94% | LOX IMVI melanoma -3.44%

O=S(=O)(O)c1ccc(N/N=C/c2ccccc2Cl)cc1
inactive: DU-145 prostate 116% | K-562 leukemia 95.6% | MALME-3M melanoma 109% | MDA-MB-231 breast 118% | RXF 393 renal 125% | SF-268 CNS 103% | SF-295 CNS 108% | SF-539 CNS 101% | UACC-257 melanoma 116% | M14 melanoma 99.9% | HCT-15 colon 97% | HT29 colon 100% | SNB-75 CNS 94.6% | SNB-19 CNS 109% | U251 CNS 99.5% | PC-3 prostate 99.2% | SK-MEL-5 melanoma 103% | UACC-62 melanoma 111% | LOX IMVI melanoma 128% | SK-MEL-28 melanoma 111%

O=C(Cc1ccc(F)c(F)c1)Nc1cc(C2(C(F)(F)F)CC2)nn1Cc1ccccc1
active: MALME-3M melanoma -37.7% | MDA-MB-231 breast -70.7% | RXF 393 renal -26.9% | SF-268 CNS 9.11% | SF-295 CNS -1.31% | UACC-257 melanoma -14.6% | HCT-15 colon 6.24% | SNB-75 CNS -14.9% | U251 CNS 4.6% | PC-3 prostate -6.07% | SK-MEL-5 melanoma -80.8% | UACC-62 melanoma -10.3% | LOX IMVI melanoma 5.44%
inactive: DU-145 prostate 20.5% | K-562 leukemia 13.3% | SF-539 CNS 16.3% | M14 melanoma 20.2% | HT29 colon 17.6% | SNB-19 CNS 13.3% | SK-MEL-28 melanoma 18.6%

N#Cc1c(-c2cccc(Cl)c2)cc(-c2cccc(Cl)c2)[nH]c1=O
inactive: DU-145 prostate 96.5% | K-562 leukemia 27.1% | MALME-3M melanoma 69% | MDA-MB-231 breast 90.5% | RXF 393 renal 82.1% | SF-268 CNS 83.4% | SF-295 CNS 83.7% | SF-539 CNS 82.7% | UACC-257 melanoma 90.2% | M14 melanoma 57.9% | HCT-15 colon 44.9% | HT29 colon 114% | SNB-75 CNS 43% | SNB-19 CNS 71.6% | U251 CNS 74.7% | PC-3 prostate 68.7% | SK-MEL-5 melanoma 64.9% | UACC-62 melanoma 45.2% | LOX IMVI melanoma 72.3% | SK-MEL-28 melanoma 78.5%

CC(C)CCC[C@@H](C)[C@H]1CC[C@H]2[C@@H](Nc3ccc(O)cc3)CCC[C@]12C
inactive: DU-145 prostate 96.5% | K-562 leukemia 105% | MALME-3M melanoma 133% | MDA-MB-231 breast 109% | RXF 393 renal 70.6% | SF-268 CNS 80.2% | SF-295 CNS 98.5% | SF-539 CNS 17.5% | UACC-257 melanoma 42.2% | M14 melanoma 102% | HCT-15 colon 70.8% | HT29 colon 89.5% | SNB-75 CNS 75.8% | SNB-19 CNS 111% | U251 CNS 91.8% | PC-3 prostate 33.5% | SK-MEL-5 melanoma 97.9% | UACC-62 melanoma 76.5% | LOX IMVI melanoma 34.7% | SK-MEL-28 melanoma 97.9%

CNC(=O)c1cc(Oc2ccc3nc(Nc4ccc(Cl)c(C(F)(F)F)c4)ccc3c2)ccn1
inactive: DU-145 prostate 75.7% | K-562 leukemia 40.4% | MALME-3M melanoma 82.9% | MDA-MB-231 breast 77.8% | RXF 393 renal 74.6% | SF-268 CNS 66.5% | SF-295 CNS 66% | SF-539 CNS 84.8% | UACC-257 melanoma 46.8% | M14 melanoma 48.2% | HCT-15 colon 41.2% | HT29 colon 39.6% | SNB-75 CNS 82.7% | SNB-19 CNS 77% | U251 CNS 56.8% | PC-3 prostate 21.7% | SK-MEL-5 melanoma 60.5% | UACC-62 melanoma 47.3% | LOX IMVI melanoma 60.8% | SK-MEL-28 melanoma 68.6%

Cc1c(C)c2c(c(C)c1OCC(=O)O)CC[C@@](C)(CCC[C@@H](C)CCC[C@@H](C)CCCC(C)C)O2
active: DU-145 prostate 6.97% [50 µM] | K-562 leukemia 6.54% [50 µM] | MALME-3M melanoma -35.8% [50 µM] | MDA-MB-231 breast -2.79% [50 µM] | RXF 393 renal -34.5% [50 µM] | SF-268 CNS -5.58% [50 µM] | SF-539 CNS -7.25% [50 µM] | M14 melanoma -19.2% [50 µM] | HCT-15 colon -28.5% [50 µM] | HT29 colon 6.19% [50 µM] | U251 CNS -30.3% [50 µM] | PC-3 prostate -16% [50 µM] | SK-MEL-5 melanoma -77.1% [50 µM] | UACC-62 melanoma -75.2% [50 µM] | LOX IMVI melanoma -83.9% [50 µM] | SK-MEL-28 melanoma -15.1% [50 µM]
inactive: SF-295 CNS 35.8% [50 µM] | UACC-257 melanoma 38.7% [50 µM] | SNB-75 CNS 67.6% [50 µM] | SNB-19 CNS 17% [50 µM]

COc1ccc(CNC(=O)C(O)C(Cc2ccccc2)NC(=O)c2[nH]c3ccccc3c(=O)c2C)cc1OC (stereo not given)
inactive: DU-145 prostate 113% | K-562 leukemia 102% | MALME-3M melanoma 111% | MDA-MB-231 breast 103% | RXF 393 renal 111% | SF-268 CNS 102% | SF-295 CNS 99.7% | SF-539 CNS 107% | UACC-257 melanoma 105% | M14 melanoma 106% | HCT-15 colon 101% | HT29 colon 100% | SNB-75 CNS 107% | SNB-19 CNS 100% | U251 CNS 101% | PC-3 prostate 102% | SK-MEL-5 melanoma 103% | UACC-62 melanoma 103% | LOX IMVI melanoma 104% | SK-MEL-28 melanoma 109%

S=C(c1ccc2c(c1)OCO2)N1CCN(c2ccccc2Cl)CC1
inactive: DU-145 prostate 105% | K-562 leukemia 108% | MALME-3M melanoma 72% | MDA-MB-231 breast 98.7% | RXF 393 renal 109% | SF-268 CNS 94% | SF-295 CNS 118% | SF-539 CNS 102% | UACC-257 melanoma 96.2% | M14 melanoma 99.3% | HCT-15 colon 96.2% | HT29 colon 93.6% | SNB-75 CNS 100% | SNB-19 CNS 99.4% | U251 CNS 95.2% | PC-3 prostate 84.7% | SK-MEL-5 melanoma 89.6% | UACC-62 melanoma 89.5% | LOX IMVI melanoma 111% | SK-MEL-28 melanoma 103%
